# Inconclusive results are not listed. Where a call stands in place of a potency, no number is given. Active and inactive are the calls of the source. The call rests on the fitted dose curve.
# Key:
# [1] = Cytotoxicity counterscreen for inhibitors of SARS-CoV-2 cell entry (AID 1645845); conditions: outcome: dose series up to 57.1 µM unless noted; further: nearly all actives have a fitted effect of over 50% in size
# How it was run: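 Expi293F/hACE2 cells seeded overnight; cpd pin-transferred in DMSO, 1 h preincubation, + media, 48 h 37 C 5% CO2; ATPLite 1step luminescence; normalized to cells and no cells.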
# [2] = Primary qHTS to identify inhibitors of SARS-CoV-2 cell entry (AID 1645846); conditions: SARS-CoV-2 pseudovirus cell entry assay, luminescence; activity change, negative = inhibition: at 57.1 µM (top of the series) unless noted; further: nearly all actives have a fitted effect of over 45% in size
# How it was run: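 Using luciferase-reporting pseudoviruses carrying Wuhan-Hu-1 spike, the screen tracks entry into stably ACE2-expressing cells over 48 hr. Activity is expressed relative to spike particles versus particles lacking any fusion protein.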
# Potency means the concentration at half of the fitted maximal effect.
compound,measurement,setting,value
C[C@@H]1Cc2c([nH]c3ccccc23)[C@@H](c2c(F)cc(/C=C/C(=O)O)cc2F)N1CC(C)(C)F,Potency,[1],inactive
CNC(=O)c1cc(Oc2ccc3nc(N[C@@H]4CCCC[C@H]4O)sc3c2)ccn1,Potency,[1],inactive
COc1cc2ncnc(Nc3ccc(O)c(Br)c3)c2cc1OC,Potency,[1],inactive
O=S(=O)(Nc1ccc(-c2cccnc2)c2cccnc12)c1cccc(C(F)(F)F)c1,Potency,[1],14.1 µM (active)
CCC(=O)N1CCOc2c(cc(-c3cc(OC)cc(OC)c3)cc2C(=O)N[C@H]2CCCN(C)C2)C1,Potency,[1],inactive
same,"activity change, negative = inhibition",[2],-26.1%
C=CCN1C[C@H](C(=O)N(CCCN(C)C)C(=O)NCC)CC2c3cccc4[nH]cc(c34)C[C@H]21 (stereo not given in full),Potency,[1],inactive
same,"activity change, negative = inhibition",[2],-15.3%
CS(=O)(=O)c1ccc(-c2nnc(/C=C/c3nnc(-c4ccc(C#N)cc4)o3)n2-c2ccccc2Cl)nc1,Potency,[1],inactive
same,"activity change, negative = inhibition",[2],-12.6%
Cc1c(Cl)cccc1S(=O)(=O)Nc1nc(CCN2CCOCC2=O)cs1,Potency,[1],inactive
same,"activity change, negative = inhibition",[2],-11.4%
CN1CCN(C(=O)[C@H]2[C@@H](C(=O)O)[C@H]3CC[C@@H]2O3)CC1,"activity change, negative = cytotoxicity",[1],2.39% [at 11.3 µM] (inactive)
same,"activity change, negative = inhibition",[2],-6.02% [at 11.3 µM]
CN[C@@H](C)C(=O)N[C@H](C(=O)N1CCC[C@H]1C(=O)Nc1snnc1-c1ccccc1)C1CCCCC1,Potency,[1],inactive
CCCCOC(=O)NS(=O)(=O)c1sc(CC(C)C)cc1-c1ccc(Cn2ccnc2)cc1,Potency,[1],inactive
same,Potency,[2],inactive
CC1(C)SCCN(S(=O)(=O)c2ccc(OCC#CCO)cc2)[C@H]1C(=O)NO,Potency,[1],inactive
same,"activity change, negative = inhibition",[2],-8.73%
CC1(C)O[C@@H]2C[C@H]3[C@@H]4CCC5=CC(=O)C=C[C@]5(C)[C@H]4[C@@H](O)C[C@]3(C)[C@]2(C(=O)CO)O1,Potency,[1],inactive
Cc1noc2c1-c1ccccc1C(c1ccc(Cl)cc1)=N[C@H]2CC(N)=O,Potency,[1],inactive
Cc1cc(Nc2cc(N)ncn2)c(=O)n2c1C(=O)NC21CCCCC1,Potency,[1],inactive
Cc1ccc(Nc2ncc3c(n2)N(C)C(=O)N(c2cc(NC(=O)c4cccc(C(F)(F)F)c4)ccc2C)C3)cn1,Potency,[1],inactive
O=C(NC[C@H](O)CN1CCc2ccccc2C1)c1cc(NC2COC2)ncn1,Potency,[1],inactive
same,"activity change, negative = inhibition",[2],-13.5%
CNC(=O)[C@H]1O[C@@H](n2cnc3c(NCc4cccc(I)c4)nc(Cl)nc32)[C@H](O)[C@@H]1O,Potency,[1],inactive
same,Potency,[2],inactive
CC1=C(c2ccc(O)cc2)[C@H](c2ccc(OCCN3CCCCC3)cc2)Oc2cc(O)ccc21,Potency,[1],inactive
same,"activity change, negative = inhibition",[2],-47.4%
CC1c2cccc(O)c2C(O)=C2C(=O)C3(O)C(O)=C(C(N)=O)C(=O)C(N(C)C)C3C(O)C21 (stereo not given),Potency,[1],inactive
same,"activity change, negative = inhibition",[2],-15.9%
CC(C)[C@@H](CS(=O)(=O)C(C)C)N1C(=O)[C@@](C)(CC(=O)O)C[C@H](c2cccc(Cl)c2)[C@H]1c1ccc(Cl)cc1,Potency,[1],inactive
same,"activity change, negative = inhibition",[2],-11.9%
O=C(/C=C\n1cnc(-c2cc(C(F)(F)F)cc(C(F)(F)F)c2)n1)NNc1ccccn1,Potency,[1],2.51 µM (active)
same,Potency,[2],3.16 µM (active)
CC[C@@H](Oc1cccc(CN(CCCOc2ccc(OC)cc2)c2nc3ccccc3o2)c1)C(=O)O,Potency,[1],inactive
same,"activity change, negative = inhibition",[2],-15.3%
COc1cc2c3c(n(CCCNCCO)c(=O)c2cc1OC)-c1cc2c(cc1C3=O)OCO2,Potency,[1],7.94 µM (active)
same,"activity change, negative = inhibition",[2],-96.5%
CN(CCO)C1CCN(c2ccc(Nc3ncc4c5ccnc(F)c5n(C5CCCC5)c4n3)nc2)CC1,Potency,[1],inactive
same,"activity change, negative = inhibition",[2],-15.6% [at 27.1 µM]
C=CC(=O)Nc1ccc2ncnc(Nc3cccc(Br)c3)c2c1,Potency,[1],14.1 µM (active)
same,Potency,[2],7.94 µM (active)
C[C@H]1Oc2cc(cnc2N)-c2c(nn(C)c2C#N)CN(C)C(=O)c2ccc(F)cc21,Potency,[1],inactive
same,"activity change, negative = inhibition",[2],-7.26%
Nc1nc(F)nc2c1ncn2[C@@H]1O[C@H](COP(=O)(O)O)[C@@H](O)[C@@H]1O,Potency,[1],inactive
same,"activity change, negative = inhibition",[2],0.103%
Cc1ncc(NC(=O)c2cccc(C(F)(F)F)c2)cc1-c1cnc(OC2CCOCC2)c(N2CCOCC2)c1,Potency,[1],inactive
CNC(=O)c1c(C)oc2cc(Oc3ncnc4cc(OC)c(OC)cc34)ccc12,Potency,[1],inactive
same,Potency,[2],inactive
O=C(/C=C/c1ccc2ccc(C(F)(F)F)cc2n1)c1ccncc1,Potency,[1],inactive
same,"activity change, negative = inhibition",[2],-5.32%
CN1CCN(C(=O)c2ccc(-c3ccc4c(C=O)c(O)ccc4c3)s2)CC1,Potency,[1],inactive
same,Potency,[2],inactive
Cc1nc(NC(=O)N2CCCC2C(N)=O)sc1-c1ccnc(C(C)(C)C(F)(F)F)c1 (stereo not given),Potency,[1],inactive
same,"activity change, negative = inhibition",[2],-29.8%
Cc1nc(-c2cccnc2)sc1C(=O)Nc1ccccc1-c1cn2c(CN3CCOCC3)csc2n1,Potency,[1],inactive
same,Potency,[2],inactive
CNC(=O)[C@H](Cc1c[nH]c2ccccc12)NC(=O)[C@@H](CC(=O)NO)CC(C)C,Potency,[1],inactive
Cc1cc(I)ccc1Nc1c(C(=O)NOCC2CC2)cc(F)c(F)c1F,Potency,[1],17.8 µM (active)
same,Potency,[2],12.6 µM (active)
Cc1cc(O[C@@H](CCC(F)(F)F)c2ccc(C(=O)NCCC(=O)O)cc2)cc(C)c1-c1ccc(C(C)(C)C)cc1,Potency,[1],inactive
same,"activity change, negative = inhibition",[2],-0.0119%
COc1ccc(-c2c(C)nn3c(NCCN4CCOCC4)cc(C)nc23)cc1OC,Potency,[1],inactive
same,"activity change, negative = inhibition",[2],3.31%
C[C@@H](Oc1cc(C(=O)Nc2ccc(C(=O)N3CCN(C)CC3)cc2)nnc1N)c1c(Cl)ccc(F)c1Cl,Potency,[1],28.2 µM (active)
same,Potency,[2],12.6 µM (active)
CCN1CCN(Cc2ccc(NC(=O)c3ccc(C)c(NC(=O)c4cncc(-c5cccs5)c4)c3)cc2C(F)(F)F)CC1,Potency,[1],31.6 µM (active)
same,Potency,[2],3.16 µM (active)
Cc1nc2cccc(N)c2c(=O)n1C1CCC(=O)NC1=O (stereo not given),Potency,[1],inactive
same,"activity change, negative = inhibition",[2],-12.7%
Cc1cc(OCc2nnc(SC3CCCC3)n2-c2cccnc2)ccc1-c1ccc(S(C)(=O)=O)cc1,Potency,[1],inactive
same,"activity change, negative = inhibition",[2],-22.4%
CN[C@@H](C)C(=O)N[C@@H]1C(=O)N(Cc2c(C)ccc3ccccc23)c2ccc(C#N)cc2N(C(C)=O)[C@H]1C,Potency,[1],inactive
same,Potency,[2],inactive
COc1cc(C)[nH]c(=O)c1CN1CCc2c(Cl)cc([C@H](OC)C3COC3)c(Cl)c2C1=O,Potency,[1],inactive
same,Potency,[2],inactive
O=C1CC(c2c[nH]c3ccc(F)cc23)C(=O)N1 (stereo not given),Potency,[1],inactive
same,"activity change, negative = inhibition",[2],1.8%
O=C(O)c1ccccc1-c1ccc(/C=c2\sc3nc4cc(Br)cnc4n3c2=O)o1,Potency,[1],inactive
same,"activity change, negative = inhibition",[2],-1.33% [at 27.1 µM]
COc1ccc([C@@H]2CC(=O)c3c(O)cc(O[C@@H]4O[C@H](CO[C@@H]5O[C@@H](C)[C@H](O)[C@@H](O)[C@H]5O)[C@@H](O)[C@H](O)[C@H]4O)cc3O2)cc1O,Potency,[1],inactive
same,Potency,[2],inactive
Cc1cc(Oc2ccc3nc(COc4ccc(CC5SC(=O)NC5=O)cc4)n(C)c3c2)cc(C)c1N (stereo not given),Potency,[1],inactive
same,"activity change, negative = inhibition",[2],2.59%
COc1ccc(-n2cnc3cc(C(=O)N4CCCCC4)ccc32)cc1,Potency,[1],inactive
same,"activity change, negative = inhibition",[2],0.509%
C/C=C/C[C@@H](C)C(=O)[C@H]1C(=O)N[C@@H](C(C)C)C(=O)N(C)CC(=O)N(C)[C@@H](CC(C)C)C(=O)N[C@@H](C(C)C)C(=O)N(C)[C@@H](CC(C)C)C(=O)N[C@@H](C)C(=O)N[C@H](C)C(=O)N(C)[C@@H](CC(C)C)C(=O)N(C)[C@@H](CC(C)C)C(=O)N(C)[C@@H](C(C)C)C(=O)N1C,Potency,[1],inactive
same,"activity change, negative = inhibition",[2],-14.4% [at 27.1 µM]
CCc1c(C(=O)NNC(=O)[C@@H](O)c2cc(F)cc(F)c2)ccc(O)c1C,Potency,[1],inactive
same,"activity change, negative = inhibition",[2],-19.8%
Nc1nc(OC(c2ccc(-c3cccc(F)c3)cc2)C(F)(F)F)cc(-c2ccc(C[C@@H](N)C(=O)O)cc2)n1 (stereo not given in full),Potency,[1],inactive
same,Potency,[2],inactive
N#Cc1ccc(C2CCCc3cncn32)cc1 (stereo not given),Potency,[1],inactive
same,"activity change, negative = inhibition",[2],-13.4% [at 27.1 µM]
COc1ccc(-c2oc3ncnc(N)c3c2-c2ccc(NC(=O)Nc3cc(C(F)(F)F)ccc3F)cc2)cc1,Potency,[1],inactive
same,"activity change, negative = inhibition",[2],0.997%
Cc1c(-c2cnccn2)ssc1=S,Potency,[1],inactive
same,"activity change, negative = inhibition",[2],3.56%
COc1cc2c(NC3CCN(C)CC3)nc(N3CCCN(C)CC3)nc2cc1OCCCN(C)C,Potency,[1],inactive
same,"activity change, negative = inhibition",[2],-3.44%
O=C(c1ccc(/C=C/c2n[nH]c3ccccc23)cc1)N1CCNCC1,Potency,[1],inactive
same,Potency,[2],inactive
COc1ccccc1C(=O)Nc1cc2c(cc1N1CCNC[C@H]1C)n(C)c(=O)n2C,Potency,[1],inactive
same,"activity change, negative = inhibition",[2],-55.2%
CCc1cc2c(c(OCC(F)(F)F)c(C(=O)NC3CCN(C(=O)CO)CC3)n2C)c(=O)n1CC(=O)c1ccccc1,Potency,[1],inactive
same,"activity change, negative = inhibition",[2],-53.6%
N#CCC1(n2cc(-c3ncnc4[nH]ccc34)cn2)CN(C2CCN(C(=O)c3ccnc(C(F)(F)F)c3F)CC2)C1,Potency,[1],inactive
same,Potency,[2],inactive
C[C@H](CCC(=O)O)[C@H]1CC[C@H]2[C@@H]3[C@H](O)C[C@@H]4C[C@H](O)CC[C@]4(C)[C@H]3CC[C@]12C,Potency,[1],inactive
same,"activity change, negative = inhibition",[2],-12.9%
COc1ccccc1C(=O)Nc1cc2c(cc1N1CCCC1)n(C)c(=O)n2C,Potency,[1],inactive
same,"activity change, negative = inhibition",[2],-27%
CCCCC[C@H](O)/C=C/[C@H]1[C@H](O)CC(=O)[C@@H]1CCCCCCC(=O)O,Potency,[1],inactive
same,"activity change, negative = inhibition",[2],-2.28%
